PubChem BioAssay
Active and inactive are the calls of the source.

How the values were obtained:
[1] = small molecules captured by biotinylated probe aFSTL3 – biochemical, small-molecule microarray, fluorescence 635/667, stem cell growth factor project, primary screen (AID 1064); details: higher = more signal;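 note: measures binding of the biotinylated anti-FSTL3 antibody to printed compounds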
[2] = binders from COS7 lysate, DM2A8 probe, primary screen, torsin A project, cell lysate, small-molecule microarray, fluorescence 635/667 (AID 1065); details: higher = more signal, COS7 lysate expressing mutant human TOR1A
[3] = small molecules captured by biotinylated probe aFGF2 – biochemical, small-molecule microarray, fluorescence 635/667, stem cell growth factor project, primary screen (AID 1067); details: higher = more signal;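 note: measures binding of biotinylated aFGF2 protein to printed compounds on slides; z-score merges feature fluorescence and signal-to-noise across triplicate slides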
[4] = small molecules captured by biotinylated probe aFGF10 – biochemical, small-molecule microarray, fluorescence 635/667, stem cell growth factor project, primary screen (AID 1071); details: higher = more signal;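 note: score merges 667 nm spot intensity and signal to noise from triplicate slides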
[5] = biological target: Neurogenic locus notch homolog protein 2 (Homo sapiens) (UniProt Q04721); experiment: small molecules binding Notch2 protein – biochemical, small-molecule microarray, 635 nm fluorescence, stem cell growth factors, primary screen (AID 1073); details: higher = more signal
[6] = biological target: Pro-neuregulin-1, membrane-bound isoform (Homo sapiens) (UniProt Q02297); experiment: small molecules binding neuregulin-1 protein – biochemical, small-molecule microarray, fluorescence 635/667, psychiatric disease protein project, primary screen (AID 1075); details: NRG1 binding, 635 nm fluorescence, higher = more signal;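 note: score combines 667 nm spot fluorescence with signal to noise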
[7] = test system: Neuregulin-1 EGF-like domain; experiment: small molecules binding NRG1 EGF domain – biochemical, small-molecule microarray, 635 nm fluorescence, primary screen (AID 1081); details: higher = more signal;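 note: binding of the protein to compounds printed on small-molecule microarray slides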
[8] = FRG1 expression reporter modulators in myotubes – cell-based, C2C12 myotubes, firefly/Renilla luciferase, luminescence, FRG1 inhibition for FSHD, primary screen (AID 1084); details: FRG1 promoter luciferase, higher = more signal, called active from +8 up or from −8 down
[9] = small molecules captured by biotinylated probe aFST – biochemical, small-molecule microarray, fluorescence 635/667, stem cell growth factor project, primary screen (AID 1086); details: higher = more signal;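 note: score merges 667 nm fluorescence with signal-to-noise of each printed compound spot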
[10] = binders of probe aHhip on microarray, primary screen, stem cell growth factor project, biochemical, small-molecule microarray, fluorescence 635/667 (AID 1087); details: higher = more signal;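 note: score merges spot fluorescence at 667nm with spot signal to noise ratio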
[11] = test system: PRMT1 (protein arginine N-methyltransferase 1); experiment: small molecules binding arginine methyltransferase PRMT1 – biochemical, small-molecule microarray, 635 nm fluorescence, primary screen (AID 1088); details: higher = more signal;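 note: binding of Prmt1 protein to compounds spotted on small-molecule microarray slides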
[12] = growth effects on S. cerevisiae YJM789 – YJM789 clinical isolate, OD600, 24 h, basal, primary screen (AID 1089); details: higher = more signal, called active from +8 up or from −8 down;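 note: growth of clinical yeast isolate S. cerevisiae YJM 789 seeded 1000 cells per well; test concentration not given here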
[13] = S. pombe growth modifiers, basal conditions – strain 972, OD600, 24 h, no modulator, primary screen (AID 1090);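 note: basal condition with compound alone and no growth modifier present; test concentration not given here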; details: S. pombe 972 growth, higher = more signal, called active from +8 up or from −8 down
[14] = budding yeast growth modifiers under rapamycin – strain BY4716, OD600, 96 h, primary screen (AID 1091); note: test concentration not given here; details: S. cerevisiae BY4716 + rapamycin, higher = more signal, called active from +8 up or from −8 down
[15] = biological target: Torsin-1A-interacting protein 2 (Homo sapiens) (UniProt Q8NFQ8); experiment: small molecules binding lysate-expressed LULL1 – cell lysate, human LULL1 lysate, 635/667 nm fluorescence, primary screen (AID 1092); details: small-molecule microarray, hLULL1 lysate binding, 635 nm fluorescence; higher = more signal;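 note: probe is lysate of COS7 cells overexpressing human LULL1; score merges per-feature 667 nm fluorescence with signal-to-noise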
[16] = optical density change of DRC41 E. coli – strain DRC41, OD650, 24 h, E. coli filamentation project, primary screen (AID 1093);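 note: MC1000 strain lacking acrAB efflux and sulA so SOS filamentation is blocked; test concentration not given here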; details: E. coli DRC41 growth, higher = more signal, called active from +8 up or from −8 down
[17] = probe aLefty2 binding to arrayed compounds – biochemical, biotinylated probe, 635/667 nm fluorescence, primary screen (AID 1094); details: small-molecule microarray, higher = more signal;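 note: score merges spot fluorescence near 667 nm with spot signal-to-noise ratio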
[18] = test system: Noggin (protein binding on small-molecule microarray); experiment: small molecules binding Noggin protein – biochemical, 635/667 nm fluorescence, primary screen (AID 1095); details: 635 nm fluorescence, higher = more signal;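 note: score merges 667 nm feature fluorescence with signal to noise over triplicate slides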
[19] = biological target: Neurogenic locus notch homolog protein 3 (Homo sapiens) (UniProt Q9UM47); experiment: small molecules binding NOTCH3 protein – biochemical, 635/667 nm fluorescence, primary screen (AID 1096); details: small-molecule microarray, 635 nm fluorescence, higher = more signal
[20] = probe aEGFR binding to arrayed compounds – biochemical, biotinylated probe, 635/667 nm fluorescence, primary screen (AID 1097); details: small-molecule microarray, higher = more signal;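 note: probe is a biotinylated anti-EGFR antibody binding compounds printed on slides; score combines fluorescence near 667 nm and signal to noise of each spot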

Sequence of Pro-neuregulin-1, membrane-bound isoform (Homo sapiens) (Q02297 whole entry, looked up, the tested form may be a part, canonical isoform): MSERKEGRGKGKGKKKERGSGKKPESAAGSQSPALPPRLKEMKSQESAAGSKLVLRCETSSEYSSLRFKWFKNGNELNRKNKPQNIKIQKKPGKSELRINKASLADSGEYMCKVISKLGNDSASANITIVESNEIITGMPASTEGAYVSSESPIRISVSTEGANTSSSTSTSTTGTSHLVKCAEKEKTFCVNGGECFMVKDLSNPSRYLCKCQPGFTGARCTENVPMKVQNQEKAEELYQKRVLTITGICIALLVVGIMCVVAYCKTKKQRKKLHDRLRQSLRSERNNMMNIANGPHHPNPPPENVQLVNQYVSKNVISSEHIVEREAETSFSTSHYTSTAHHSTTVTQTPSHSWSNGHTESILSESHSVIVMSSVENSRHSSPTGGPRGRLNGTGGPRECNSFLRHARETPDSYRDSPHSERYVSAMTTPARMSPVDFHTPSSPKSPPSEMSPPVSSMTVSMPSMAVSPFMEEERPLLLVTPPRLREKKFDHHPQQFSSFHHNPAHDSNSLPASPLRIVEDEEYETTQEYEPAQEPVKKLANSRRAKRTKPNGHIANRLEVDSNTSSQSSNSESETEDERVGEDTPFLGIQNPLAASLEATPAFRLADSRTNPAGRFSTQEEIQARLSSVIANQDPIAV
Sequence of Neurogenic locus notch homolog protein 2 (Homo sapiens) (Q04721 whole entry, looked up, canonical isoform): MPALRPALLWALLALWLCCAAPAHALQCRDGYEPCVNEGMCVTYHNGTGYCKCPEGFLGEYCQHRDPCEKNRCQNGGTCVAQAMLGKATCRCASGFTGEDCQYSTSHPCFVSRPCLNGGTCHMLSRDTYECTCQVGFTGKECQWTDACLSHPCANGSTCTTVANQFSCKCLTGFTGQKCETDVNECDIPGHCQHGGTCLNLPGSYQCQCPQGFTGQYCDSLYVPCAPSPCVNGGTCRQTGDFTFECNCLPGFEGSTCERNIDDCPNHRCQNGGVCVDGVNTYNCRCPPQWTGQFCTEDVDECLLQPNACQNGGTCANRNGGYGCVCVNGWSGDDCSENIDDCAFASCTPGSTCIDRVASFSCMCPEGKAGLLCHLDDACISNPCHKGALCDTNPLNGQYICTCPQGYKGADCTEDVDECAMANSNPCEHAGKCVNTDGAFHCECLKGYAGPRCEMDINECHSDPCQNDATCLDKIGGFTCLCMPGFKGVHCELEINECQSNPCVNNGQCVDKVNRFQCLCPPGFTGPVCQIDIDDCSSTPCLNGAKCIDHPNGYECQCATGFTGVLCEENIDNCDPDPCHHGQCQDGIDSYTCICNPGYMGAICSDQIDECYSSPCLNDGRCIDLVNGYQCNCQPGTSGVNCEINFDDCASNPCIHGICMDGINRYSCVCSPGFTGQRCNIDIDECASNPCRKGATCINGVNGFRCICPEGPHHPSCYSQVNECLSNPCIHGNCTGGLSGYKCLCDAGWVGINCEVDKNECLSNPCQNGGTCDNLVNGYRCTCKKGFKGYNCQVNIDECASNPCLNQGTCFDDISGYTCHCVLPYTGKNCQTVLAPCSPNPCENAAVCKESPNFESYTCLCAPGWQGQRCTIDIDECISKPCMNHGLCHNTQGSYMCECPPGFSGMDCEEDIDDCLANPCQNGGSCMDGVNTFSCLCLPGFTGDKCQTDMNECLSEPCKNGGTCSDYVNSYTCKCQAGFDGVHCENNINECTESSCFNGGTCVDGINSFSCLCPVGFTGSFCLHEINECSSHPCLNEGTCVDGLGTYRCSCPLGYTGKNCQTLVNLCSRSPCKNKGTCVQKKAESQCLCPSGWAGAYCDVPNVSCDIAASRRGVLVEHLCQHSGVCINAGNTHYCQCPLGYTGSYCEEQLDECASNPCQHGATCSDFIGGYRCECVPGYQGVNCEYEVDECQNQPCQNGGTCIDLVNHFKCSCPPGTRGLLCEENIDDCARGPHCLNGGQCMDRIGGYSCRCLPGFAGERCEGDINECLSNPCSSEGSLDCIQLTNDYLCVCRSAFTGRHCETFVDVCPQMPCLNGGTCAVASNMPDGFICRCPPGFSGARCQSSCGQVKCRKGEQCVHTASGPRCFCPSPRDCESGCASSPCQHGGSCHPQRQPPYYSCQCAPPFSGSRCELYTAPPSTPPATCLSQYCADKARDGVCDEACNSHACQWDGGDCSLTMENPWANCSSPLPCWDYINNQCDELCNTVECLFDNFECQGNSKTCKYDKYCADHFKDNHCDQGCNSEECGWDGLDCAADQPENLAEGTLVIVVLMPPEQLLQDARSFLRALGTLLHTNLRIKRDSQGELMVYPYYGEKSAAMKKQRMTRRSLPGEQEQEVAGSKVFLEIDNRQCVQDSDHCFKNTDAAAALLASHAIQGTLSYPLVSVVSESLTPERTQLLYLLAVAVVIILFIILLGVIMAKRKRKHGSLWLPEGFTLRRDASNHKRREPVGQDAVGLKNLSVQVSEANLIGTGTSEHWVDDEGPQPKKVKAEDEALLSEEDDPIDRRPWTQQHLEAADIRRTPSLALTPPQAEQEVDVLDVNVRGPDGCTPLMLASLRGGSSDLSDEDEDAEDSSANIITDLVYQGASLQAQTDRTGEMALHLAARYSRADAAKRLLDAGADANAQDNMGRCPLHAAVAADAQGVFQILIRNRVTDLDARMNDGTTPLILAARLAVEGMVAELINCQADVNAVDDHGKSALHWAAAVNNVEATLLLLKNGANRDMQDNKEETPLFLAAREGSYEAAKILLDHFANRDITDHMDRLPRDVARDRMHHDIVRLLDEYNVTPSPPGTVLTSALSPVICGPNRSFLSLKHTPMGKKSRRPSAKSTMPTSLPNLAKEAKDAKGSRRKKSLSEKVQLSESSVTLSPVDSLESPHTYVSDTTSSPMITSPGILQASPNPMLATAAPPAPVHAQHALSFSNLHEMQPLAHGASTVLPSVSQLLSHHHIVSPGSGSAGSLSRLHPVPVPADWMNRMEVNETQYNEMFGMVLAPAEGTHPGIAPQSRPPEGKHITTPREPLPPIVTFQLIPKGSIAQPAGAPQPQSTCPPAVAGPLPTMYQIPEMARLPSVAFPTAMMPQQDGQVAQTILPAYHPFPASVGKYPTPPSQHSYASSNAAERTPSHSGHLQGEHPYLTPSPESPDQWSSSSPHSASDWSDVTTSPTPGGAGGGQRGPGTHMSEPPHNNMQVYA
Sequence of Torsin-1A-interacting protein 2 (Homo sapiens) (Q8NFQ8 whole entry, looked up): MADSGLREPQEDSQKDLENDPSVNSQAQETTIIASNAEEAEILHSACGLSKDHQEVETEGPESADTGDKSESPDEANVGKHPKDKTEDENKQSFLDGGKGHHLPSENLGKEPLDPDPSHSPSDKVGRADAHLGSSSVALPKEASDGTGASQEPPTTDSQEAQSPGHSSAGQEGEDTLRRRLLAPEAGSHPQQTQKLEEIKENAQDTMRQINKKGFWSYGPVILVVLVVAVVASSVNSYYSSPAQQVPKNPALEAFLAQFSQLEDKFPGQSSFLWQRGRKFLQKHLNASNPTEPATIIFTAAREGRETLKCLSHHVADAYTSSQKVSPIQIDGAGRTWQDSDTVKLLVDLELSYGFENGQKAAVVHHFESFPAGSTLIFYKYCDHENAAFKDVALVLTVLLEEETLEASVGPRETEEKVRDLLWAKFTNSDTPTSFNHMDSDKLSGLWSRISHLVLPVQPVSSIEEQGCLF

COc1ccc(-c2cc3c(c(CCc4ccccc4)n2)[Si](C(C)C)(C(C)C)OC3)cn1
composite z-score [1]: -0.33 | composite z-score [2]: 0.239 | composite z-score [3]: -0.0537 | composite z-score [4]: 0.0473 | composite z-score [5]: 0.247 | composite z-score [6]: -0.352 | composite z-score [7]: 0.197 | z-score [8]: 0.943 (inactive) | composite z-score [9]: 0.21 | composite z-score [10]: 0.113 | composite z-score [11]: -0.876 | z-score [12]: 0.275 (inactive) | z-score [13]: -0.726 (inactive) | z-score [14]: 0.333 (inactive) | composite z-score [15]: 0.781 | z-score [16]: -0.43 (inactive) | composite z-score [17]: -0.248 | composite z-score [18]: 0.325 | composite z-score [19]: 0.312 | composite z-score [20]: -0.0828

NC(=O)NCC#Cc1ccc2c(c1)[C@]1(C(=O)N2)[C@H](C(=O)NC[C@H](O)c2ccccc2)[C@H]2C(=O)O[C@H](c3ccccc3)[C@H](c3ccccc3)N2[C@@H]1c1ccc(OCCO)cc1
composite z-score [1]: 0.565 | composite z-score [2]: 0.699 | composite z-score [3]: -0.031 | composite z-score [4]: 0.852 | composite z-score [5]: 0.103 | composite z-score [6]: 0.897 | composite z-score [7]: 0.537 | z-score [8]: 1.71 (inactive) | composite z-score [9]: 0.0377 | composite z-score [10]: -0.131 | composite z-score [11]: 0.889 | z-score [12]: 2.75 (inactive) | z-score [13]: 0.682 (inactive) | z-score [14]: 3.73 (inactive) | composite z-score [15]: 1.21 | z-score [16]: 1.63 (inactive) | composite z-score [17]: 0.156 | composite z-score [18]: -0.0728 | composite z-score [19]: 0.0556 | composite z-score [20]: -0.0078

COC(=O)CCCCCCC(=O)Nc1ccc(NC(=O)CCCC[P+](c2ccccc2)(c2ccccc2)c2ccccc2)cc1
composite z-score [1]: -0.493 | composite z-score [2]: 0.725 | composite z-score [3]: -0.0639 | composite z-score [4]: 0.695 | composite z-score [5]: 0.336 | composite z-score [6]: -0.31 | composite z-score [7]: 0.166 | z-score [8]: 0.789 (inactive) | composite z-score [9]: 0.352 | composite z-score [10]: -0.0296 | composite z-score [11]: -0.148 | z-score [12]: -1.65 (inactive) | z-score [13]: -7.18 (inactive) | z-score [14]: -0.786 (inactive) | composite z-score [15]: -0.891 | z-score [16]: -18.9 (active) | composite z-score [17]: -0.232 | composite z-score [18]: 1.23 | composite z-score [19]: 0.973 | composite z-score [20]: 0.0042

COCCOC(=O)N1C(=O)[C@@]2(c3cc(C#Cc4ccc(OC)cc4)ccc31)[C@H](c1ccc(O)cc1)N1[C@H](c3ccccc3)[C@H](c3ccccc3)OC(=O)[C@H]1[C@@H]2C(=O)N1CCCCCCC1
composite z-score [1]: 2.84 | composite z-score [2]: 0.746 | composite z-score [3]: 0.0177 | composite z-score [4]: 0.178 | composite z-score [5]: 0.679 | composite z-score [6]: 0.326 | composite z-score [7]: 0.341 | z-score [8]: 1.39 (inactive) | composite z-score [9]: 2.46 | composite z-score [10]: 2.1 | composite z-score [11]: 0.632 | z-score [12]: -0.158 (inactive) | z-score [13]: -0.239 (inactive) | z-score [14]: 1.47 (inactive) | composite z-score [15]: 1.46 | z-score [16]: -0.0793 (inactive) | composite z-score [17]: 1.43 | composite z-score [18]: 0.332 | composite z-score [19]: 0.0324 | composite z-score [20]: 0.642

COCCOC(=O)N1C(=O)[C@@]2(c3cc(C#CC4(O)CCCCCC4)ccc31)[C@H](c1ccc(O)cc1)N1[C@H](c3ccccc3)[C@H](c3ccccc3)OC(=O)[C@H]1[C@@H]2C(=O)NC[C@H](O)c1ccccc1
composite z-score [1]: -0.116 | composite z-score [2]: 0.556 | composite z-score [3]: -0.126 | composite z-score [4]: 0.666 | composite z-score [5]: 1.29 | composite z-score [6]: 0.463 | composite z-score [7]: 1.02 | z-score [8]: 0.69 (inactive) | composite z-score [9]: 0.538 | composite z-score [10]: 0.176 | composite z-score [11]: 1.55 | z-score [12]: 0.0316 (inactive) | z-score [13]: -0.312 (inactive) | z-score [14]: 0.939 (inactive) | composite z-score [15]: 1.18 | z-score [16]: -0.639 (inactive) | composite z-score [17]: 0.332 | composite z-score [18]: 1.78 | composite z-score [19]: 1.06 | composite z-score [20]: 0.22

O=C(NCC(F)(F)F)[C@@H]1c2ccccc2C(=O)N(Cc2ccc(OC(F)(F)F)cc2)[C@H]1c1ccc(CO)cc1
composite z-score [1]: -0.0966 | composite z-score [2]: 0.661 | composite z-score [3]: -0.0595 | composite z-score [4]: 0.41 | composite z-score [5]: 0.8 | composite z-score [6]: 1.33 | composite z-score [7]: 1.1 | z-score [8]: -1.76 (inactive) | composite z-score [9]: 0.208 | composite z-score [10]: -0.25 | composite z-score [11]: 1.53 | z-score [12]: -0.54 (inactive) | z-score [13]: -0.046 (inactive) | z-score [14]: -1.1 (inactive) | composite z-score [15]: 1.81 | z-score [16]: 0.583 (inactive) | composite z-score [17]: -0.143 | composite z-score [18]: 0.575 | composite z-score [19]: 0.0891 | composite z-score [20]: -0.0978

CCOc1cc(C(O)C2C=CC3C(=O)N(C)C(=O)C3N2Nc2ccccc2)ccc1O (stereo not given)
composite z-score [1]: -0.329 | composite z-score [2]: 0.101 | composite z-score [3]: 0.0827 | composite z-score [4]: 0.305 | composite z-score [5]: 1.46 | composite z-score [6]: 1.78 | composite z-score [7]: 1.49 | z-score [8]: 0.55 (inactive) | composite z-score [9]: 0.472 | composite z-score [10]: 0.24 | composite z-score [11]: 1.13 | z-score [12]: 0.921 (inactive) | z-score [13]: 1.23 (inactive) | z-score [14]: 1.97 (inactive) | composite z-score [15]: 1.84 | z-score [16]: -0.0866 (inactive) | composite z-score [17]: 0.0258 | composite z-score [18]: -0.386 | composite z-score [19]: 0.679 | composite z-score [20]: 0.0439

COC(=O)[C@@]1(Cc2ccc(OC)cc2)[C@H]2c3cc(C(=O)N(C)C)n(CCO)c3C[C@H]2CN1C(=O)c1ccccc1
composite z-score [1]: 0.494 | composite z-score [2]: 2.56 | composite z-score [3]: 0.152 | composite z-score [4]: -0.359 | composite z-score [5]: 0.993 | composite z-score [6]: 2.13 | composite z-score [7]: -0.139 | z-score [8]: 1.63 (inactive) | composite z-score [9]: 0.871 | composite z-score [10]: 0.0365 | composite z-score [11]: -1.15 | z-score [12]: -0.809 (inactive) | z-score [13]: 0.142 (inactive) | z-score [14]: -0.14 (inactive) | composite z-score [15]: 1.96 | z-score [16]: -0.285 (inactive) | composite z-score [17]: 0.333 | composite z-score [18]: -1.13 | composite z-score [19]: -0.175 | composite z-score [20]: -0.0521

COCCOC(=O)N1C(=O)[C@@]2(c3cc(C#Cc4ccc(OC)cc4)ccc31)[C@H](C(=O)Nc1nc3ccccc3s1)[C@H]1C(=O)O[C@H](c3ccccc3)[C@H](c3ccccc3)N1[C@@H]2c1ccc(O)cc1
composite z-score [1]: 0.0683 | composite z-score [2]: -0.164 | composite z-score [3]: 0.0289 | composite z-score [4]: 0.445 | composite z-score [5]: 1.06 | composite z-score [6]: 1.19 | composite z-score [7]: 1.22 | z-score [8]: 2.65 (inactive) | composite z-score [9]: 0.286 | composite z-score [10]: 0.282 | composite z-score [11]: 1.55 | z-score [12]: 0.903 (inactive) | z-score [13]: 0.842 (inactive) | z-score [14]: 1.16 (inactive) | composite z-score [15]: 2.74 | z-score [16]: 1.57 (inactive) | composite z-score [17]: -0.0071 | composite z-score [18]: 1.55 | composite z-score [19]: 1.08 | composite z-score [20]: 0.213

CCOC(=O)c1ccc(NC(=O)O[C@H]2[C@H](OC(=O)Nc3ccc4c(c3)OCO4)[C@@H](OC(=O)Nc3ccc4c(c3)OCO4)[C@@H](OC)O[C@@H]2CO)cc1
composite z-score [1]: -0.0691 | composite z-score [2]: 0.816 | composite z-score [3]: 0.0121 | composite z-score [4]: 1.03 | composite z-score [5]: 1.39 | composite z-score [6]: 1.74 | composite z-score [7]: 1.35 | z-score [8]: 6.39 (inactive) | composite z-score [9]: 0.474 | composite z-score [10]: -0.318 | composite z-score [11]: 1.53 | z-score [12]: 1.38 (inactive) | z-score [13]: 2.29 (inactive) | z-score [14]: 7.12 (inactive) | composite z-score [15]: 3.27 | z-score [16]: 1.15 (inactive) | composite z-score [17]: 0.119 | composite z-score [18]: 1.07 | composite z-score [19]: 1 | composite z-score [20]: 0.0815
